# Data as given in PubChem BioAssay AID904 (National Center for Advancing Translational Sciences (NCATS), 2007).
# The campaign covered roughly 55,000 compounds. About 530 (0.96%) were called active. Another 7% or so got no clear call; they are omitted. Calls follow the shape of the dose curve; as a rule, active = well fitted cell-killing curve with a large enough effect; inconclusive = small, poorly fitted or top-dose-only effect; inactive = no such curve, though single readings can be large or run the other way. The full list was thinned out, with actives kept by preference.
# Assay: qHTS Screen for Compounds that Selectively Target Cancer Cells with p53 Mutations: Cytotoxicity of p53 Null Cells at the Nonpermissive Temperature; also: nearly all actives have a fitted effect of over 50% in size;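 as to activity, negative = cell killing: 0% = DMSO only and -100% = full killing by 100 µM tamoxifen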
# Conditions: H1299 p53-null (neo) cells, 39C, ATPlite viability, 24 h; series mostly up to 46.1 µM; activity, negative = cell killing: at the top concentration
# Outline: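 Cells seeded at 600/well, 37C overnight. Compound added (up to 46 uM), plates shifted to 39C for 24 hr. ATPlite added, luminescence read after 20 min at room temperature.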
# Potency is read from the fitted curve at half-maximal effect.
Structure (SMILES),"activity, negative = cell killing",Potency
CC(NC(=S)Nc1ccccc1)C1COc2ccccc2O1 (configuration not stated),-2.56% (inactive),
Cc1ccccc1-n1c(C)cc(/C=C2\NC(=O)NC2=O)c1C,,8.91 µM (active)
O=C(O)c1ccc(CSc2nc3cccnc3n2Cc2cccc(F)c2)cc1,-10.2% (inactive),
CSc1ccccc1NC(=O)CCS(=O)(=O)c1nc(-c2cccs2)cc(C(F)(F)F)n1,133% (inactive),
Cc1cccc(NC(=S)Nc2ccc3cn[nH]c3c2)c1,13% (inactive),
CCc1ccccc1N1CC(c2nc3ccccc3n2CCCCOc2ccccc2)CC1=O (configuration not stated),,20 µM (active)
COc1ccccc1-c1cc(C(F)(F)F)nc(S(=O)(=O)CCCC(=O)Nc2cc(C)ccc2O)n1,,22.4 µM (active)
COc1cc(CNC(=O)c2cc3n(n2)CCCN(Cc2cccc(F)c2)C3=O)cc(OC)c1OC,-11.9% (inactive),
Cc1cccc(NC(=O)Cn2nc(-c3ccc(Cl)cc3)c3ccccc3c2=O)c1,1.82% (inactive),
COc1cccc(CNC(=O)C(=O)NCC(c2cccs2)S(=O)(=O)c2ccccc2)c1 (configuration not stated),-16.5% (inactive),
Oc1c(C(c2ccc(F)cc2)N2CCN(Cc3ccccc3)CC2)sc2nc(-c3ccco3)nn12 (configuration not stated),8.44% (inactive),
Cc1ccc(Cl)cc1NC(=O)CSc1nccn1C,28.3% (inactive),
c1ccc(-c2noc(-c3cccs3)n2)nc1,,14.1 µM (active)
Cn1c(=O)c(=O)n(C)c2cc(NC(=O)c3ccccc3Br)ccc21,-25.1% (inactive),
CCC1CCCCN1C(=S)Nc1ccc(SC(F)F)cc1 (configuration not stated),-0.151% (inactive),
O=C(Nc1ccc2c(c1)OCO2)c1cc(-c2cccc(Cl)c2)on1,-4.53% (inactive),
COc1cc(Nc2nc(-c3ccc(OC)c(OC)c3)nc3ccccc23)cc(OC)c1,,14.1 µM (active)
O=C(ON=C1CCN(S(=O)(=O)c2ccccc2)CC1)c1ccc(Cl)cc1,19.7% (inactive),
COc1cc(C(=O)Nc2ccc(-n3c(C)nc4ccccc4c3=O)cc2)cc(OC)c1OC,19% (inactive),
Cc1ccccc1C(=O)Nc1cc(C)c(O)c(-c2nc3ccccc3o2)c1,-18% (inactive),
COc1ccc(-c2nn(CC(=O)Nc3ccccc3F)c3c2cnc2ccc(F)cc23)cc1,-18% (inactive),

Structure (SMILES),"activity, negative = cell killing",Potency
Cc1ccc(OCCSc2nc(-c3cccs3)nc3cc(=O)[nH]n23)cc1Cl,10.9% (inactive),
CCOCN(C(=O)Cn1c(C(C)O)nc2ccccc21)c1c(C)cccc1CC (configuration not stated),21.6% (inactive),
Cc1nn(Cc2ccc(F)cc2)c(C)c1NC(=O)c1cc(CC(C)C)on1,2.53% (inactive),
Cc1ccc(NS(=O)(=O)c2ccc3c(c2)CC(=O)N3)cc1Cl,-10.8% (inactive),
CCc1ccccc1NC(=O)Cn1c(=O)n(-c2cccc(C)c2)c(=O)c2c1c1cc(OC)ccc1n2C,17.9% (inactive),
CCC(=O)N1c2ccccc2CC1C(=O)N1CCN(c2ccccc2F)CC1 (configuration not stated),-6.5% (inactive),
CCCCOC(=O)/C(C#N)=C/c1ccc(-c2cccc(C(F)(F)F)c2)o1,20.7% (inactive),
COc1cccc(Nc2nc3ccccc3c3nncn23)c1,-29.5% (inactive),
CCOc1cccc2c1N[C@@H](c1ccc(C(=O)O)cc1)[C@H]1CC=C[C@@H]21,2.51% (inactive),
Cc1ccc(NC(=O)C(=O)NCc2ccc(/C=N/NC(=O)c3c(C)nc4cc(C)ccn34)o2)cc1,8.36% (inactive),
CCCS(=O)(=O)Nc1cccc(-c2cn3ccsc3n2)c1,-16.7% (inactive),
Cc1ccc(-c2nc(S(=O)(=O)c3ccc(C)cc3)c(N3CCCCCC3)o2)cc1,3.17% (inactive),
CCOC(=O)/C(C#N)=C/c1ccc(N2CCN(Cc3ccccc3)CC2)cc1,2.74% [at 1.84 µM] (inactive),
CCn1c(CNC(=O)c2ccccc2)nnc1SCC(=O)N1CCN(c2ccccc2)CC1,6.06% (inactive),
COc1ccc(OCC(=O)Nc2cccc(C(=O)OCc3cc(=O)n4nc(C)sc4n3)c2)cc1,-1.29% (inactive),
COc1ccc(OCCn2cc(C(=O)C3CCCCC3)c3ccccc32)cc1,-24.1% (inactive),
Cc1ccccc1NC(=O)c1c(NC(=O)c2ccccc2F)sc2c1CCC(C)C2 (configuration not stated),3.45% (inactive),
O=C(/C=C/c1cn(CC(O)CN2CCc3ccccc32)c2ccccc12)c1ccc(Br)cc1 (configuration not stated),-12.6% (inactive),
Cc1nn(Cc2ccc(Cl)cc2)c(Cl)c1/C=N/NC(=O)CNc1ccccc1F,34.8% (inactive),
CCC(CC)C(=O)N1CCc2cc(OC)c(OC)cc2C1COc1ccc(F)cc1 (configuration not stated),35.1% (inactive),
Cc1ccc(NC(=O)c2sc3nc(N)c(C#N)cc3c2N)cc1,9.07% [at 1.84 µM] (inactive),

Structure (SMILES),"activity, negative = cell killing",Potency
COc1ccc(CCNc2nc(-c3ccc(F)cc3)cc(C(F)(F)F)n2)cc1OC,-13.6% (inactive),
O=C(CC(NCc1cccnc1)C(=O)O)Nc1ccc(O)cc1 (configuration not stated),2.24% (inactive),
O=C(Nc1cccc(F)c1)c1coc(=O)c(Br)c1,22% (inactive),
CN(C(=O)c1c(Cl)cnn1C)C12CC3CC(CC(C3)C1)C2,17.1% [at 1.84 µM] (inactive),
CCOC(=O)c1ccc(NC(=O)Cn2cc(S(=O)(=O)Cc3ccccc3F)c3ccccc32)cc1,-3.04% (inactive),
CCOC(=O)c1nc(Nc2ccc(C(=O)OC)cc2)c2ccccc2n1,2.12% (inactive),
CCCn1ccc2c(OCC(=O)NCc3ccc(F)cc3)cccc2c1=O,-11.4% (inactive),
O=C1N(c2ccc(Cl)cc2)C(c2ccc(Cl)cc2)N2CCCN12 (configuration not stated),-0.885% [at 1.84 µM] (inactive),
O=[N+]([O-])c1ccc(N2CCN(S(=O)(=O)c3ccccc3)CC2)cc1N1CCc2ccccc2C1,39.8% (inactive),
CC(C)c1ccc(NC(=O)c2ccc3c(O)c(S(=O)(=O)c4ccccc4)c(=O)[nH]c3c2)cc1,,7.94 µM (active)
Cc1nn(-c2ccccc2)c(Cl)c1/C=C/C(=O)c1ccc(O)cc1,23.1% (inactive),
CCN1CCN(C(=O)C2(NC(=O)Nc3cccc(F)c3)CCCCC2)CC1,-11.5% (inactive),
CCSc1ncc(Cl)c(C(=O)Nc2cc(C)ccc2C)n1,-0.257% (inactive),
CC1=C(c2ccc(Cl)cc2)S(=O)(=O)N=C1N1CCN(c2cc(C)ccc2C)CC1,-12.3% (inactive),
O=C(Nc1cc(C(F)(F)F)ccc1Cl)C(=O)N1CCCCC1,-3.07% [at 1.84 µM] (inactive),
COc1cccc(CNC(=O)Cn2c(=O)c3cccn3c3ccc(F)cc32)c1OC,10.8% (inactive),
CCc1ccc(CNC(=O)C2CCN(c3nn4cc(-c5ccc(F)cc5)nc4s3)CC2)cc1,-5.73% (inactive),
CC1=C(c2ccc(C)cc2)S(=O)(=O)NC1=NCCCN1CCN(c2cc(C)ccc2C)CC1,-8.74% (inactive),
COc1cccc(N2CCN(S(=O)(=O)c3cc(Br)cc4c3N(C(=O)C3CC3)CC4)CC2)c1,-22.6% (inactive),
Cc1ccc(NC(=O)C2CCN(S(=O)(=O)c3cc(-c4noc(C)n4)ccc3C)CC2)c(C)c1,16.7% (inactive),
